# In the library only some 19% were active in any assay of this set; here they are far more common.
# Shiga inhibitor: A qHTS for Small Molecule Inhibitors of Shiga Toxin; Vero cells, Shiga toxin protein synthesis inhibition reporter; inhibition, % at 38.7 µM; 290,000 compounds, 9.2% hits; AID 2315, 2010; in the data active = inhibition mostly above about 28%, no sharp cut-off; inactive = mostly below about 43%
# Pf growth 48h: Primary qHTS for delayed death inhibitors of the malarial parasite plastid, 48 hour incubation | P. falciparum luciferase growth in erythrocytes, 48 h | Potency, µM (series often up to 28.7 µM), actives largely listed as inhibitors | 310,000 compounds, 5.9% hits
#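 Luminescence readout; reporter = integrated firefly luciferase in P. falciparum. RBC culture at 2% hematocrit, 0.1% parasitemia final, 37 C/5% CO2; decreased signal taken as growth inhibition.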
# SARS PLP yeast: qHTS of Yeast-based Assay for SARS-CoV PLP; Potency, µM (highest dose often 32.9 µM), most hits filed as activators; 330,000 compounds, 0.19% hits; AID 485353, 2010; S. cerevisiae expressing SARS-CoV PLpro, growth rescue; calls by dose curve; note: nearly all actives have a fitted effect of over 55% in size
# Pf growth 96h: Primary qHTS for delayed death inhibitors of the malarial parasite plastid, 96 hour incubation; P. falciparum luciferase reporter growth, 96 h; Potency, µM (series often up to 28.7 µM), usual class: inhibitors; 320,000 compounds, 6.9% hits; AID 504834, 2011
#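 Two parasite generations (96 h, 37 C, 5% CO2) of compound exposure in infected erythrocytes (0.05% parasitemia, 2% hematocrit). Luciferase-reporter P. falciparum; decreased luminescence indicates inhibited growth, aimed at apicoplast-acting delayed death.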
# CHX counter: Cycloheximide Counterscreen for Small Molecule Inhibitors of Shiga Toxin. 300,000 compounds, 12% hits. AID 2314, 2010. max response, %. cell reporter, cycloheximide protein synthesis inhibition counterscreen; in the data active = max response mostly above about 13%, no sharp cut-off; inactive = mostly below about 14%; note: read at 38.3 µM for the half of the compounds with a filed dose
# AMA1 RON2 block: qHTS for Inhibitors of AMA1-RON; Towards Development of Antimalarial Drug Lead: Primary Screen | Plasmodium falciparum AMA1 (3D7) - RON2 peptide interaction | AlphaScreen AMA1-biotinylated RON2 peptide binding | Potency, µM (series often up to 58.2 µM), usual class: inhibitors | 360,000 compounds, 0.2% hits | AID 720542, 2013; note: nearly all actives have a fitted effect of over 45% in size
#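 AMA1 (3D7) with his tag at 25 nM final met compounds first, then biotinylated RON2 peptide at 25 nM; detection used donor plus acceptor beads, 10 µg/mL apiece, read by AlphaScreen after 30 min at room temperature.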
# A number is an active result; – = inactive; ? = inconclusive; · = no result shown; [ ] = remark or other dose. Unless noted, calls come from the whole dose curve; as a rule, active = well fitted curve in the direction sought with a large enough effect; inconclusive = small, poorly fitted or top-dose-only effect, or another doubt; inactive = no such curve, though single readings can be large; an effect the other way counts as inactive or inconclusive.
SMILES,Shiga inhibitor,Pf growth 48h,SARS PLP yeast,Pf growth 96h,CHX counter,AMA1 RON2 block
CCOc1ccccc1NC(=O)CSCC(=O)Nc1ccccc1,–,·,–[6.58 µM],?,–,–
Cn1c(N)c(C(=O)COC(=O)C2(c3ccc(F)cc3)CCCC2)c(=O)n(C)c1=O,–,4.15µM,–,2.33µM,–,–
NS(=O)(=O)c1ccc(CCNC(=O)C2CCCN2C(=O)c2cccs2)cc1 (stereo not drawn),·,·,·,·,·,–
COc1ccc(Cl)cc1C(=O)Nc1ccc(NC(C)=O)cc1,–,–,–,–,–,–
Cc1cccc(-c2nnc(-c3ccc(N)cc3)o2)c1,75,–,–,–,35,–
CCCCCc1nnc(NC(=O)c2cccc(S(=O)(=O)N3CCOCC3)c2)s1,·,?,–,?,·,–
Cc1ccc2[nH]c3c(N4CCCCCC4)ncnc3c2c1,65,2.6µM,–,?,18,·
O=C(CN1C(=O)CCSc2ccccc21)Nc1ccc2c(c1)OCO2,–,?,–,·,–,–
Cn1nc(C(F)(F)F)c(-c2ccc(Br)cc2)c1NC(=O)Nc1ccc(F)cc1F,–,?,–,–,–,–
Cc1ccc(O)c(N=Nc2ccc(S(=O)(=O)N3CCCC3)cc2)c1,42,?,–,?,27,–
COCCN1Cc2cc3cc(C)ccc3nc2SC1=Nc1cccc(OC)c1,–,15µM,–,–,–,–
Nc1ncnc2c1ncn2[C@@H]1O[C@H](CNC(=O)[C@@H](N)Cc2ccc(C(=O)c3ccccc3)cc2)[C@@H](O)[C@H]1O,·,·,·,·,·,–
CCc1ccc(-c2nc(NC(=S)NC(=O)c3cccs3)sc2C)cc1,–,·,–,–,–,–
CCOC(=O)C1CCN(S(=O)(=O)c2ccc3oc(=O)ccc3c2)CC1,–,–,–,–,–,–
Cc1nc(-c2ccc(NC(=O)c3ccccc3C)cc2)cs1,61,–,–,–[5.75 µM],31,–
CCOc1ccc(N=C(NN)c2ccc3ccccc3n2)cc1,31,–,–,–,44,–
COC(=O)c1ccccc1NC(=O)NCc1ccncc1,–,–,–,13µM,–,–
CCCOc1ccc(N2C(=O)CC(SCC(N)C(=O)OCC)C2=O)cc1 (stereo not drawn),–,?,–,?,–,–
Cc1cc(C(=O)CSc2nc3ccccc3c(=O)n2C)c(C)n1CC1CCCO1 (stereo not drawn),–,–,–,?,–,·
Nc1ccccc1C(=O)NCCCN1CCOCC1,–,·,–,–,–,–
CN(C)CCCN(C(=O)c1ccc2c(c1)CCCC2)c1nc2cc3c(cc2s1)OCO3,–,11.7µM,–,2.33µM,–,–
CN1CCN(c2nc3c(c(=O)[nH]c(=O)n3C)n2CCCSc2nnnn2-c2ccccc2)CC1,–,?,–,9.3µM,–,–
C/C(=N\NC(=O)C1CCCN(S(=O)(=O)c2ccccc2)C1)c1ccccn1 (stereo not drawn),–,2.3µM,–,–,–,–
COc1ccc(C2CC(c3ccc4ccccc4c3)=NN2C(=O)CN2C(=O)CCC2=O)cc1 (stereo not drawn),–,9.28µM,–,?,–,–
COc1cc(OC)c(NC(=O)/C=C/C(=O)O)cc1Cl,–,?,–,?,–,–
SMILES,Shiga inhibitor,Pf growth 48h,SARS PLP yeast,Pf growth 96h,CHX counter,AMA1 RON2 block
Cc1ccc(C2CC(c3cccs3)=NN2S(=O)(=O)c2ccc(C)cc2)cc1 (stereo not drawn),–,?,–,2.94µM,–,–
O=C(NCC1(N2CCOCC2)CCCCC1)c1cccc(S(=O)(=O)Nc2ccc(F)cc2)c1,·,10.4µM,–,?,·,–
N#CCC(=O)N/N=C/c1cc([N+](=O)[O-])ccc1N1CCCC1,46.7,?,–,?,–,–
NC(=O)C1CCN(C(=S)NCCc2ccccc2)CC1,–,–,–,–,18,–
CC(C)c1ccc(/C=N/N2CCN(c3ccccn3)CC2)cc1,43.2,–,–,–,20.7,–
COc1ccc(NC(=O)COC(=O)CCC(=O)c2cccs2)cc1OC,·,–,–,–,·,–
CCOc1ccc(C(C)=O)cc1NC(=O)/C=C\C(=O)O,–,–,–,10.4µM,–,–
CCC1Oc2ccccc2N(CC(=O)Nc2ccc3c(c2)OCCO3)C1=O (stereo not drawn),94,–,–,–,17,–
CC1Sc2ccc(S(=O)(=O)NCCc3ccc(Cl)cc3)cc2NC1=O (stereo not drawn),–,–,–,–,–,–
O=C(c1cccc(C(F)(F)F)c1)C1CCCN(C(=O)CCn2cnnn2)C1 (stereo not drawn),–,–,–,–,–,–
COc1ccc(N/C=C/C(=O)c2cc(OC)c(OC)c(OC)c2)cc1,·,–,–,–,17,–
COc1ccc(C(C(=O)NC(C)(C)C)n2c(-c3ccc(C(F)(F)F)cc3)nc3ccccc32)cc1 (stereo not drawn),·,·,·,·,·,–
O=C(Nc1ccc(N2CCN(C(=O)c3ccccc3)CC2)cc1)c1cc2ccccc2o1,–,12µM,–,·,–,–
COc1ccc(S(=O)(=O)N(C)C)cc1NC(=O)c1ccc(OCC(=O)N2CCOCC2)c(OC)c1,·,–,–,–,·,–
COC(=O)c1ccccc1S(=O)(=O)N1CCC(C(=O)OCc2cccc(OC)c2OC)CC1,·,?,–,–,·,–
CCCC(=O)Nc1nc(C)c(-c2csc(Nc3ccccc3OC)n2)s1,–,?,?,13µM,–,–
O=C(COn1nnc2ccccc21)NCC1CCCCC1,–,–,–,–,28.4,–
COC(=O)C(Cc1c[nH]c2ccccc12)NC(=O)c1cccs1 (stereo not drawn),–,–,–,–,–,–
CC1CCCCC12NC(=O)N(CC(=O)NCc1ccccc1Cl)C2=O (stereo not drawn),·,·,–,·,·,–
Cc1ccc(C)c2c1cc(C)c1nnc(SCC(=O)Nc3nc4c(s3)CCCC4)n12,–,–,–,–,–,–
COc1ccccc1CNC(=O)COC(=O)c1ccc(Cl)c(N)c1,–,–,–,–,–,–
O=C(Nc1cc2c3c(c1)CC(=O)N3CCC2)c1c(F)cccc1F,·,–,–,–,·,–
CC(CCN1CCN(c2ccccc2)CC1)c1ccccc1 (stereo not drawn),–,–,–,?,–,–
CCn1nc(-c2ccccc2)nc2c(=O)n(C)c(=O)nc1-2,48,–,–,–,43,–
COc1cccc(/C=N/Nc2nc3ccccc3[nH]2)c1OC,114.3,?,–,10.4µM,52.0,–
CCCc1cc(C(=O)Nc2cc(Cl)ccc2O)no1,92.4,?,–,?,31.1,–

# Assay outcomes (PubChem)
